The panel holds about 83,000 compounds, 20% with a hit somewhere; the sample as a whole holds those more often.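 Each cell line was grown in a 96-well plate and treated with one concentration of compound for 48 hours. Values below 10 were considered active.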 Values without a mark were called inactive.

For one test, the system named is ACHN renal. Nature of the test: NCI-60 one-dose screen, 48 h (100 = growth as untreated, 0 = no growth, -100 = all killed). As to conditions: 1 µM.
For `CC/C(=C(/c1ccc(O)cc1)c1ccc(OCCN(C)C(=O)COCCOCCNC(=O)c2ccc3c(c2)CN([C@@H]2CCC(=O)NC2=O)C3=O)cc1)c1ccccc1`, the growth was 104%.

With `CC/C(=C(/c1ccc(O)cc1)c1ccc(OCCN(C)C(=O)CCOCCNC(=O)Cc2ccc3c(c2)CN([C@@H]2CCC(=O)NC2=O)C3=O)cc1)c1ccccc1`, the growth was 103%.

Regarding `CC/C(=C(/c1ccc(O)cc1)c1ccc(OCCN(C)C(=O)COCCOCCNC(=O)Cc2ccc3c(c2)CN([C@@H]2CCC(=O)NC2=O)C3=O)cc1)c1ccccc1`, the growth was 102%.

As for `CC/C(=C(\c1ccc(O)cc1)c1ccc(OCCNC)cc1)c1ccccc1`, the growth is 98.4%.

As to `CC/C(=C(\c1ccc(O)cc1)c1ccc(OCCN(C)C(=O)CCOCCNC(=O)c2ccc3c(c2)CN([C@@H]2CCC(=O)NC2=O)C3=O)cc1)c1ccccc1`, the growth is 103%.

Consider `CC/C(=C(\c1ccc(O)cc1)c1ccc(OCCN(C)C(=O)COCCNC(=O)Cc2ccc3c(c2)CN([C@@H]2CCC(=O)NC2=O)C3=O)cc1)c1ccccc1`, for which the growth was 104%.

Staying with this test, now noted: 10 µM.
Turning to `CC/C(=C(/c1ccc(O)cc1)c1ccc(OCCN(C)C(=O)COCCOCCNC(=O)c2ccc3c(c2)CN([C@@H]2CCC(=O)NC2=O)C3=O)cc1)c1ccccc1`, the growth is 101%.

As to `CC/C(=C(/c1ccc(O)cc1)c1ccc(OCCN(C)C(=O)CCOCCNC(=O)Cc2ccc3c(c2)CN([C@@H]2CCC(=O)NC2=O)C3=O)cc1)c1ccccc1`, the growth is 101%.

With `CC/C(=C(/c1ccc(O)cc1)c1ccc(OCCN(C)C(=O)COCCOCCNC(=O)Cc2ccc3c(c2)CN([C@@H]2CCC(=O)NC2=O)C3=O)cc1)c1ccccc1`, the growth is 106%.

Consider `CC/C(=C(\c1ccc(O)cc1)c1ccc(OCCNC)cc1)c1ccccc1`, for which the growth was 90.4%.

Take `CC/C(=C(\c1ccc(O)cc1)c1ccc(OCCN(C)C(=O)CCOCCNC(=O)c2ccc3c(c2)CN([C@@H]2CCC(=O)NC2=O)C3=O)cc1)c1ccccc1`: the growth was 106%.

Take `CC/C(=C(\c1ccc(O)cc1)c1ccc(OCCN(C)C(=O)COCCNC(=O)Cc2ccc3c(c2)CN([C@@H]2CCC(=O)NC2=O)C3=O)cc1)c1ccccc1`: the growth was 102%.
